Laboratory results from PubChem BioAssay (NCI).
About 79,000 compounds went through this panel and 15% of them were active in at least one assay; those are over-represented in the sample as a whole. Activity calls are given as the source filed them. Cut-off read from the data, not from the text of the source: active = growth inhibition above about 70%; inactive = the rest.

Columns and labels:
[1] = NCI Yeast Anticancer Drug Screen. Data for the mec2-1 strain (AID 157); conditions: S. cerevisiae mec2-1 strain, hits give high values
In short: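 Compounds were applied to mec2-1 yeast cells. Their growth was then compared with that of vehicle-treated cultures to give growth inhibition.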

[2] = NCI Yeast Anticancer Drug Screen. Data for the rad14 strain (AID 159);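 note: 0% = growth of vehicle-treated control cultures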; conditions: S. cerevisiae rad14 strain growth inhibition, hits give high values
In short: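 Test compounds were applied to a repair-deficient yeast strain. Its growth was then compared with that of cultures given vehicle alone, and inhibition was expressed relative to those controls.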

[3] = NCI Yeast Anticancer Drug Screen. Data for the sgs1 mgt1 strain (AID 161);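 note: 0% = growth of cultures given vehicle only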; conditions: S. cerevisiae sgs1 mgt1 strain, hits give high values
In short: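 Percent growth inhibition was derived by comparing compound-exposed mutant yeast with vehicle-exposed cultures. The strain carries alterations in DNA damage repair.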

[4] = NCI Yeast Anticancer Drug Screen. Data for the CLN2oe strain (AID 163);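 note: 0% = growth of vehicle-only control cultures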; conditions: S. cerevisiae CLN2oe strain, hits give high values
In short: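 Cells of an engineered yeast line with disturbed cell-cycle regulation are treated with compound. Inhibition of growth is then calculated relative to the vehicle-treated reference.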

[5] = NCI Yeast Anticancer Drug Screen. Data for the cln2 rad14 strain (AID 165);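 note: 0% = growth equal to vehicle treated cultures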; conditions: S. cerevisiae cln2 rad14 strain, hits give high values
In short: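 Strain: cln2 rad14 yeast, altered in cell cycle control and DNA damage repair. Read-out: growth inhibition vs vehicle.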

[6] = NCI Yeast Anticancer Drug Screen. Data for the bub3 strain (AID 167); conditions: S. cerevisiae bub3 mutant strain, hits give high values
In short: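 Yeast carrying a defined mutation is treated with each compound, and growth is compared with that of vehicle-exposed cells to give inhibition.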

[7] = NCI Yeast Anticancer Drug Screen. Data for the wt2 strain (AID 169);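 note: 0% = growth of vehicle-treated yeast cultures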; conditions: S. cerevisiae wt2 strain growth inhibition, hits give high values
In short: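 Growth of compound-treated yeast is measured and expressed as inhibition relative to vehicle-only controls.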

[8] = NCI Yeast Anticancer Drug Screen. Data for the mlh1 strain (AID 171);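 note: 0% = growth of vehicle-treated control cultures of the same strain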; conditions: S. cerevisiae mlh1 strain growth inhibition, hits give high values
In short: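 Test agents were incubated with yeast bearing a defined DNA damage repair or cell cycle control alteration; values are growth inhibition normalised to vehicle-treated cultures.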

[9] = NCI Yeast Anticancer Drug Screen. Data for the sgs1 strain (AID 173);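 note: 0% = growth of vehicle-only control cultures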; conditions: S. cerevisiae sgs1 mutant, hits give high values
In short: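 Strain with an altered DNA repair or cell cycle pathway exposed to compound. Growth then measured. Value = inhibition versus vehicle control.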

[10] = NCI Yeast Anticancer Drug Screen. Data for the mlh1 rad18 strain (AID 175); conditions: S. cerevisiae mlh1 rad18 strain growth inhibition, hits give high values
In short: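 A repair-deficient yeast strain is exposed to test compound, and growth is scored relative to vehicle-treated controls.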

[11] = NCI Yeast Anticancer Drug Screen. Data for the rad18 strain (AID 177); conditions: S. cerevisiae rad18 mutant growth inhibition, hits give high values
In short: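 DNA-repair-defective yeast; compound treatment; growth inhibition scored against vehicle.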

[12] = NCI Yeast Anticancer Drug Screen. Data for the rad52 strain (AID 147);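 note: 0% = growth of vehicle-treated control cultures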; conditions: S. cerevisiae rad52 mutant growth inhibition, hits give high values
In short: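 Growth of repair-deficient yeast cells was compared between compound-treated and vehicle-treated cultures to give percent inhibition.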

[13] = NCI Yeast Anticancer Drug Screen. Data for the wt1 strain (AID 149);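 note: 0% = growth of vehicle-treated wt1 cultures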; conditions: S. cerevisiae wt1 strain (SPY 50644) growth inhibition, hits give high values
In short: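 wt1 yeast, compound-treated; % growth inhibition vs vehicle control.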

[14] = NCI Yeast Anticancer Drug Screen. Data for the rad50 strain (AID 155);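 note: 0% = growth of vehicle-only cultures of the same strain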; conditions: S. cerevisiae rad50 strain growth inhibition, hits give high values
In short: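 Genetically altered yeast (DNA repair pathway); compound treatment; growth inhibition vs vehicle ctrl.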

[15] = NCI Yeast Anticancer Drug Screen. Data for the rad50EPP+ strain (AID 151);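 note: 0% = growth of vehicle-treated control cultures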; conditions: S. cerevisiae rad50 mutant strain, hits give high values
In short: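 Measured: growth inhibition of rad50EPP+ yeast. Reference: vehicle-treated controls. Screen uses strains with defined genetic alterations in DNA damage repair or cell cycle control.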

[16] = NCI Yeast Anticancer Drug Screen. Data for the mgt1 strain (AID 153); conditions: S. cerevisiae mgt1 mutant growth inhibition, hits give high values
In short: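 Compounds were applied to mgt1 mutant yeast, and growth was then compared against vehicle-treated control cultures to give percent inhibition.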

[17] = at 5.0 µM (retest, dose inferred, filed as 0.5)
[18] = at 50.0 µM (retest, dose inferred, filed as 5.0)

Measured: growth inhibition

COc1ccc(N=CN(C)C)c(C)c1
inactive: [2]; at 1.2 µM -63% | [2]; at 3.7 µM -54% | [2]; at 11.0 µM -43% | [3]; [17] -4% | [4]; at 1.2 µM -28% | [4]; at 3.7 µM -34% | [4]; at 11.0 µM -10% | [5]; [17] 63% | [6]; at 1.2 µM -30% | [6]; at 3.7 µM -9% | [6]; [17] 44% | [6]; at 11.0 µM -28% | [7]; at 1.2 µM -26% | [7]; at 3.7 µM -39% | [7]; at 11.0 µM -27% | [8]; at 1.2 µM -37% | [8]; at 3.7 µM -3% | [8]; at 11.0 µM -16% | [9]; at 1.2 µM -45% | [9]; at 3.7 µM -40% | [9]; at 11.0 µM -59% | [10]; [17] 44% | [10]; at 50.0 µM 48.4% | [11]; at 1.2 µM -50% | [11]; at 3.7 µM -55% | [11]; at 11.0 µM -8%
active: [1]; at 100.0 µM 96% | [2]; at 33.0 µM 92% | [2]; at 100.0 µM 95% | [3]; [18] 97% | [3]; at 50.0 µM 93.5% | [4]; at 33.0 µM 84% | [4]; at 100.0 µM 93% | [5]; [18] 96% | [5]; at 50.0 µM 92% | [6]; at 33.0 µM 88% | [6]; [18] 95% | [6]; at 50.0 µM 91.9% | [6]; at 100.0 µM 94% | [7]; at 33.0 µM 87% | [7]; at 100.0 µM 96% | [8]; at 33.0 µM 93% | [8]; at 100.0 µM 96% | [9]; at 33.0 µM 89% | [9]; at 100.0 µM 95% | [10]; [18] 72% | [11]; at 33.0 µM 89% | [11]; at 100.0 µM 93%

CN(C)CCNc1ccc2ncnc3c2c1C(=O)c1ccccc1-3
inactive: [13]; at 1.2 µM 7% | [13]; at 3.7 µM 8% | [13]; at 11.0 µM 15% | [13]; at 33.0 µM 28% | [13]; at 100.0 µM 34% | [1]; at 1.2 µM 22% | [1]; at 3.7 µM 21% | [1]; [17] 15% | [1]; at 11.0 µM 32% | [1]; at 33.0 µM 45% | [1]; [18] 48% | [1]; at 50.0 µM 68.6% | [1]; at 100.0 µM 53% | [2]; at 1.2 µM 16% | [2]; at 3.7 µM 15% | [2]; at 11.0 µM 20% | [2]; at 33.0 µM 37% | [2]; at 100.0 µM 44% | [3]; [17] -21% | [3]; [18] 56% | [4]; at 1.2 µM 5% | [4]; at 3.7 µM 8% | [4]; at 11.0 µM 26% | [4]; at 33.0 µM 59% | [6]; at 1.2 µM -8% | [6]; at 3.7 µM -2% | [6]; [17] 33% | [6]; at 11.0 µM 11% | [6]; at 33.0 µM 21% | [6]; [18] 31% | [6]; at 100.0 µM 36% | [7]; at 1.2 µM 8% | [7]; at 3.7 µM 10% | [7]; at 11.0 µM 20% | [7]; at 33.0 µM 49% | [7]; at 100.0 µM 56% | [8]; at 1.2 µM 10% | [8]; at 3.7 µM 14% | [8]; at 11.0 µM 28% | [8]; at 33.0 µM 41% | [8]; at 100.0 µM 46% | [10]; [17] -13% | [10]; at 50.0 µM 65.5% | [11]; at 1.2 µM 11% | [11]; at 3.7 µM 12% | [11]; at 11.0 µM 25% | [11]; at 33.0 µM 61%
active: [12]; at 1.2 µM 95% | [12]; at 3.7 µM 94% | [12]; at 11.0 µM 96% | [12]; at 33.0 µM 97% | [12]; at 100.0 µM 96% | [14]; at 1.2 µM 94% | [14]; at 3.7 µM 95% | [14]; [17] 84% | [14]; at 11.0 µM 96% | [14]; at 33.0 µM 96% | [14]; [18] 97% | [14]; at 50.0 µM 76% | [14]; at 100.0 µM 96% | [3]; at 50.0 µM 77.4% | [4]; at 100.0 µM 74% | [6]; at 50.0 µM 74.2% | [10]; [18] 81% | [11]; at 100.0 µM 75%

O=C(COC(=O)c1ccccc1)c1ccc(Br)cc1
inactive: [12]; at 1.2 µM 14% | [12]; at 3.7 µM 20% | [12]; at 11.0 µM 45% | [16]; at 1.2 µM 5% | [16]; at 3.7 µM 13% | [16]; at 11.0 µM 22% | [14]; at 1.2 µM 17% | [14]; at 3.7 µM 23% | [14]; [17] 31% | [14]; at 11.0 µM 68% | [1]; at 1.2 µM 4% | [1]; at 3.7 µM 7% | [1]; [17] 67% | [1]; at 11.0 µM 17% | [2]; at 1.2 µM 16% | [2]; at 3.7 µM 18% | [2]; at 11.0 µM 30% | [3]; [17] 58% | [4]; at 1.2 µM 0% | [4]; at 3.7 µM 13% | [4]; at 11.0 µM 64% | [5]; [17] 12% | [6]; at 1.2 µM 49% | [6]; at 3.7 µM 65% | [6]; [17] 41% | [7]; at 1.2 µM 16% | [7]; at 3.7 µM 63% | [8]; at 1.2 µM 12% | [8]; at 3.7 µM 17% | [8]; at 11.0 µM 38% | [9]; at 1.2 µM -12% | [9]; at 3.7 µM 10% | [10]; [17] 34% | [11]; at 1.2 µM 15% | [11]; at 3.7 µM 17% | [11]; at 11.0 µM 37%
active: [12]; at 33.0 µM 99% | [12]; at 100.0 µM 98% | [15]; at 1.2 µM 75% | [15]; at 3.7 µM 93% | [15]; at 11.0 µM 99% | [15]; at 33.0 µM 99% | [15]; at 100.0 µM 97% | [16]; at 33.0 µM 99% | [16]; at 100.0 µM 98% | [14]; at 33.0 µM 98% | [14]; [18] 99% | [14]; at 50.0 µM 98.8% | [14]; at 100.0 µM 97% | [1]; at 33.0 µM 99% | [1]; [18] 99% | [1]; at 50.0 µM 99.3% | [1]; at 100.0 µM 99% | [2]; at 33.0 µM 99% | [2]; at 100.0 µM 98% | [3]; [18] 99% | [3]; at 50.0 µM 99.4% | [4]; at 33.0 µM 99% | [4]; at 100.0 µM 97% | [5]; [18] 99% | [5]; at 50.0 µM 98.8% | [6]; at 11.0 µM 100% | [6]; at 33.0 µM 99% | [6]; [18] 99% | [6]; at 50.0 µM 99.7% | [6]; at 100.0 µM 99% | [7]; at 11.0 µM 96% | [7]; at 33.0 µM 100% | [7]; at 100.0 µM 99% | [8]; at 33.0 µM 99% | [8]; at 100.0 µM 98% | [9]; at 11.0 µM 90% | [9]; at 33.0 µM 99% | [9]; at 100.0 µM 99% | [10]; [18] 99% | [10]; at 50.0 µM 99.2% | [11]; at 33.0 µM 99% | [11]; at 100.0 µM 98%
